From PubChem BioAssay AID2314 (National Center for Advancing Translational Sciences (NCATS), 2010)
The whole screen tested about 300,000 compounds, of which about 37,000 (12%) were called active. No stated cut-off is given here; in the data, active means max response mostly above about 13% (no sharp cut-off); inactive means mostly below about 14%. The entries come from a sample that favours actives as a whole.

Assay: Cycloheximide Counterscreen for Small Molecule Inhibitors of Shiga Toxin; further: read at 38.3 µM for the half of the compounds with a filed dose; 0% is about no effect
Settings: cell reporter, cycloheximide protein synthesis inhibition counterscreen; stronger effect = higher value

Row | SMILES | max response
1 | NC1=NC(=O)C(Cc2cccc(Cl)c2)S1 (stereo not given) | 13% (inactive)
2 | O=C(Nc1ccccc1)c1cccnc1Nc1ccccc1 | 15% (inactive)
3 | O=C(/C=C\NCC(=O)c1ccccc1)c1ccccc1 | 35.9% (active)
4 | O=C(NNc1ccccn1)c1ccc(Cl)nc1 | 2.34% (inactive)
5 | Cc1ccc(C(=O)NC(=S)Nc2ccc3[nH]c(=O)[nH]c3c2)cc1C | 2.1% (inactive)
6 | CC(=O)OC(C(=O)NC1CCCCC1)c1ccccc1 (stereo not given) | -1.59% (inactive)
7 | COc1ccccc1N1CCN(C(=O)CCS(=O)(=O)c2ccc3c(c2)NC(=O)C(C)S3)CC1 (stereo not given) | 18.6% (inactive)
8 | COc1ccc(CNC(=O)C(NS(=O)(=O)c2cccc3nsnc23)C(C)C)cc1 (stereo not given) | 2.57% (inactive)
9 | O=c1[nH]c2ccccc2n2c(-c3ccccc3)nnc12 | -2.01% (inactive)
10 | CCOC(=O)C(NS(=O)(=O)c1ccc(C)cc1)(C(F)(F)F)P(=O)(OCC(C)C)OCC(C)C (stereo not given) | -2.77% (inactive)
11 | Cc1cc(/C=N/n2cnnc2)c(C)n1-c1cccc(C(=O)O)c1 | 4.01% (inactive)
12 | COc1ccc(CNC(=O)c2nnn(CC(=O)Nc3cc(C)cc(C)c3)c2N)cc1 | -2.25% (inactive)
13 | COc1cc(C(=O)OC2CCOC2=O)c([N+](=O)[O-])cc1OC (stereo not given) | -5.93% (inactive)
14 | CCCNC(=O)CCc1c(C)nc2c(c(C)nn2-c2ccccc2)c1C | -1.68% (inactive)
15 | CCc1ccc(N(C(=O)c2csnn2)C(C(=O)NC2CCCCC2)c2ccncc2)cc1 (stereo not given) | 8.95% (inactive)
16 | COc1ccc(NC(=O)CCN2CCCC2)c(OC)c1 | -1.44% (inactive)
17 | Cn1c(=O)n(C)c2cc(C(=O)Nc3ccc(Br)cc3)ccc21 | 5.85% (inactive)
18 | CCN1CCN(C(=O)CSc2ccc(C)cc2)CC1 | 15.7% (active)
19 | c1cnc(Nc2nc(-c3ccc4ccccc4c3)cs2)nc1 | 42.5% (active)
20 | CC(=O)c1ccc(S(=O)(=O)N2CCC3(CC2)OCCO3)cc1 | -6.29% (inactive)
21 | COc1cc2c(cc1NC(=O)COC(=O)/C=C/c1ccccc1)oc1ccccc12 | 0.0459% (inactive)
22 | Cc1c([N+](=O)[O-])c(N)nn1C | -1.77% (inactive)
23 | O=C(NCc1cccc(Cl)c1)C1CCC(=O)N(C2CC2)C1 (stereo not given) | 0.588% (inactive)
24 | Fc1ccc2nc(Nc3nc4c(s3)CCCC4)sc2c1 | 40.4% (active)
25 | CC(=O)c1cccc(NC(=O)c2cc(C)nn2-c2ccccc2)c1 | 12.3% (active)
